Screening data deposited in PubChem BioAssay by several laboratories.
Only some compounds are listed: those with a hit (about 4.5% of all), similar ones and a draw of the others.
SKKanGAS inh = blocks kanamycin growth of S. pyogenes SKKanGAS strain; BacTiter-Glo, 6 h; 300,000 tested, 1.3% active; inhibition, % at 7.5 µM;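 active = mean replicate score, as percent of positive control median, at least 50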;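 also: strain carries kanamycin resistance gene driven by streptokinase promoter and grows in 40 µg/ml kanamycin; loss of luminescence reflects streptokinase promoter inhibition or plain growth inhibition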
NALP3 yeast inh = NALP3 inhibition in yeast; Yeast reconstituted NLRP3/ASC/caspase-1, beta-gal luminescence, 24 h; inhibition, % at 10 µM; 330,000 tested, 0.39% active;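 active = inhibition of 50% or more; inactive = inhibition below 50%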
PfHsp90 set2 = growth inhibition of yeast expressing Plasmodium Hsp90 | S. cerevisiae expressing PfHsp90, BacTiter-Glo ATP, 48 h; yeast lacking PDR1 and PDR3 efflux regulators | inhibition, % at 9.4 µM | 310,000 tested, 0.32% active | AID 504621;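 active = every replicate shows inhibition above about 80%, whatever the replicate mean, limit read from the data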
tim23-1 inh = tim23-1 yeast growth inhibition | S. cerevisiae tim23-1 growth, BacTiter-Glo luminescence, 24 h | inhibition, % at 20 µM | 330,000 tested, 1.3% active | AID 463212;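 active = growth inhibition of the mutant yeast at or above 50%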;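 also: temperature-sensitive mutant grown at 25 °C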
tim10-1 inh = inhibits growth of tim10-1 mutant yeast. inhibition, % at 20 µM. S. cerevisiae tim10-1 ts strain growth, BacTiter-Glo, 24 h. 330,000 tested, 2.2% active;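 active = inhibition of at least 40%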;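 also: mutant grown at 25 °C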
TIM10 inh = TIM10 yeast growth inhibition | S. cerevisiae TIM10 strain growth, BacTiter-Glo luminescence, 24 h | inhibition, % at 10 µM | 330,000 tested, 1.4% active | AID 463195;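 active = inhibition of 40% or more at the single tested concentration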;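 also: wild-type TIM10 isogenic control strain grown at permissive 25 °C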
tim10 confirm = TIM10 yeast growth inhibition, confirmed; S. cerevisiae tim10 strain growth, BacTiter-Glo luminescence, 24 h; 4,600 tested, 63% active; shares compounds with TIM10 inh; inhibition, % at 10 µM;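 active = inhibition of yeast growth at or above a set limit in either of two replicates at 10 µM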; also: this counterscreen used the strain with wild-type TIM10
A number is an active result; . = inactive; / = no result shown.

SMILES | SKKanGAS inh | NALP3 yeast inh | PfHsp90 set2 | tim23-1 inh | tim10-1 inh | TIM10 inh | tim10 confirm
CC1=CC(=O)C(C(C)C)=C/C1=N/OC(=O)c1cccc([N+](=O)[O-])c1 | . | . | . | . | . | 43 | 32
CCOC(=O)c1ccc2[nH]c3c(c2c1)CCCC3O (configuration not stated) | . | . | . | . | . | . | /
N#CC(C#N)=C1C=CC=CN1/C(=C\c1ccccc1)C(=O)c1cccs1 | . | . | . | . | . | 43 | .
CN1CCN(C(=O)CCN2C(=O)/C(=C\c3ccc(Cl)cc3)SC2=S)CC1 | . | . | . | . | . | . | /
O=[N+]([O-])c1cccc(-c2noc3c2-c2nc(Cc4cccc5ccccc45)sc2CC3)c1 | . | . | / | . | . | . | /
CCOc1ccccc1NC(=O)/C(C#N)=C/c1c(C)nn(-c2ccccc2)c1Cl | . | . | . | . | . | . | /
COc1ccc(S(=O)(=O)N2CCN(CC(=O)Nc3c(C)n[nH]c3C)CC2)cc1OC | / | . | . | . | . | . | /
CCC1CCCCN1C(=S)Nc1cccc(S(=O)(=O)N(C)C)c1 (configuration not stated) | . | . | / | . | . | . | /
O=C(Nc1cccc(-c2csc(Nc3ccc(Cl)cc3)n2)c1)c1cccc(C(F)(F)F)c1 | . | . | . | . | . | . | /
O=C(CCC1CCCC1)NNC(=O)COc1ccc(Br)cc1 | / | . | . | . | . | . | /
COc1ccc(C2=NN(C(N)=S)C(c3ccccc3)C2)cc1 (configuration not stated) | . | . | . | . | . | 41 | .
Cc1ccc(C)c(Nc2ncccc2C(=O)NCc2cccs2)c1 | . | . | . | . | . | 45 | 44
COc1cccc(/C=N/NC(=O)c2cc(-c3ccccn3)nc3ccccc23)c1O | / | . | . | . | . | 45 | .
CC(=O)Nc1nc2c(C)c(Cl)ccc2s1 | . | . | . | . | . | . | /
CC(=O)Nc1ccc(C(=O)OCc2ccc(Br)cc2)cc1 | . | . | . | . | . | 41 | 35
CN(Cc1ccccc1)C(=O)CCS(=O)(=O)c1ccc2c(c1)n(C)c(=O)c(=O)n2C | . | . | . | . | . | 40 | .
COc1cc2c(C(=O)N3CCN(c4ccccc4C)CC3)c(C)oc2cc1Br | 51 | . | . | . | . | 52 | 35
O=C(Nc1ccc2c(c1)nc1n2CCOC1)c1ccccc1 | . | . | . | . | . | 63 | 47
[O-][N+]1=c2ccc(Nc3ccccc3)cc2=NC12CCCCC2 | . | / | . | / | / | / | /
COC(=O)C1=C(C)N(c2ccc(Cl)cc2)/C(=C/c2cccs2)C1=O | . | . | . | . | . | 47.4 | .
Cc1cc(NC(=O)C(C)SCC(=O)Nc2ccc(SC(F)F)cc2)no1 (configuration not stated) | . | . | . | . | . | . | /
Cc1cc(C)cc(C(=O)NC(=S)Nc2ccc(Cc3ccncc3)cc2)c1 | . | . | . | . | . | 47 | .
COc1ccc(OC)c2[nH]c(=O)c(CCNC(=O)c3ccc(Br)o3)cc12 | . | . | . | . | . | 47 | .
Nc1ccc(C23CC4CC(CC(C4)C2)C3)cc1 | . | . | . | . | . | 42 | .
CCOC(=O)c1c(NC(=O)c2cccs2)sc2c1CCCC2 | . | . | . | . | . | . | /
SMILES | SKKanGAS inh | NALP3 yeast inh | PfHsp90 set2 | tim23-1 inh | tim10-1 inh | TIM10 inh | tim10 confirm
CN1CCN(C(c2ccccc2)c2ccc(Cl)cc2)CC1 (configuration not stated) | / | . | . | . | . | . | /
COc1cccc(OCC(O)CNC(C)c2ccccc2)c1 (configuration not stated) | . | . | . | . | . | . | /
O=c1c2ccccc2nc2c3ccccc3c(Cl)nn12 | . | / | / | / | / | / | /
Cc1ccc(C(=O)NCCNC(=O)c2ccc(F)cc2)cn1 | . | . | . | . | . | . | /
CC1CCN(c2ccc([N+](=O)[O-])cc2C(=O)NCC2CCCO2)CC1 (configuration not stated) | . | . | . | . | . | . | /
CC(C)CNc1nnnc2c1sc1nc(N3CCOCC3)c3c(c12)CC(C)(C)SC3 | . | . | . | . | . | 40 | .
Cc1c(CN2CCC(CO)(CCOc3ccccc3)CC2)[nH]c2c(Cl)cccc12 | . | . | . | . | . | 44 | .
Cc1ccc(NC(=O)COC(=O)c2ccc3c(c2)C(=O)N(CCc2ccccc2)C3=O)c(C)c1 | . | . | . | . | . | 41 | .
Cc1ccc(S(=O)(=O)n2nc(OC(=O)c3cccs3)cc2N)cc1 | . | . | . | . | . | 47 | .
CCC1CCCCN1CCCNC(=O)C1CC(=O)N(CCc2ccccc2)C1 (configuration not stated) | . | . | . | . | . | . | /
O=c1c2cc(F)ccc2sn1-c1ccc(F)cc1 | / | . | . | . | . | 47 | 57
COc1ccccc1N(C)S(=O)(=O)c1ccc(C(=O)NCCc2ccc(F)cc2)cc1 | . | . | . | . | . | 45.7 | 50.8
CC(=O)NCCc1nc2ccccc2n1CCc1ccccc1 | . | / | . | / | / | / | /
O=C(COc1ccccc1)Nc1nc(-c2ccncc2)cs1 | . | . | . | . | . | . | /
Cc1cccc(C(=O)NCC(=O)N2CCC2)c1 | / | . | . | . | . | . | /
CCCC(=O)Nc1ccc(C(=O)NNC(=S)NC(=O)c2cccs2)cc1 | . | . | . | . | . | . | /
CN(c1ccccc1)c1nc(N)c([N+](=O)[O-])c(N2CCCCCC2)n1 | . | . | . | . | . | 45 | .
Cc1cccc(C(=O)NNC(=O)C23CC4CC(CC(C4)C2)C3)c1O | . | . | . | . | . | 48.7 | 46.1
O=C(Nc1ccc2c(c1)nc1n2CCSC1)c1ccccc1 | . | . | . | . | . | 66 | 67
COc1ccc(C(=O)c2ccc(OC)c3cccc(O)c23)cc1OC | . | . | . | . | . | 44 | .
CCc1ccc(/C=C2/SC(=S)N(CCC(=O)Nc3cccnc3)C2=O)cc1 | . | . | . | . | . | . | /
CC1CCCCN1Cc1c(O)ccc2c(=O)c(-c3nc4ccccc4s3)c(N)oc12 (configuration not stated) | . | . | . | . | . | 41.7 | .
COc1ccc(CNC(=O)C(=O)NCC2CCCN2S(=O)(=O)c2ccccc2)cc1 (configuration not stated) | . | . | . | . | . | . | /
O=C(NC(=S)Nc1ccc(Cc2ccncc2)cc1)c1ccccc1 | . | . | . | . | . | 51 | .
O=C(C[C@@H]1C/C=C\C[C@@H](Cc2ccc(F)cc2)C(=O)OC[C@H]2CCCN2C1=O)NCCO | / | . | . | . | . | . | /
CC(OC(=O)c1ccc([N+](=O)[O-])s1)C(=O)Nc1ncc(Cl)cc1Cl (configuration not stated) | . | . | . | . | . | 44 | .
COC(=O)CNC(=O)CSc1nc2sc(-c3ccccc3)cc2c(=O)n1-c1ccccc1 | . | . | . | . | . | 45 | 38
O=[N+]([O-])c1ccc(Sc2n[nH]c(-c3ccccc3)n2)nc1 | . | . | . | . | . | 45 | .
